{
  "source": "PubChem BioAssay (NCI)",
  "note": "“And” between values parts separate entries of the source, which are not always exact repeats. Identical values can stand only once. About 83,000 compounds went through this panel and 20% of them were active in at least one assay; those are over-represented in the sample as a whole.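 Activity criterion: percent growth below 10, measured after cells in 96-well plates were exposed to a single compound concentration for 48 hours.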 The source made the active and inactive calls.",
  "data": [
    {"tested_on": "MDA-MB-468 breast", "experiment": "NCI-60 one-dose screen, 48 h (100 = growth as untreated, 0 = no growth, -100 = all killed)", "settings": "10 µM unless noted", "values": [
      {"smiles": "CC(=O)N[C@H](C(=O)N[C@@H](CCCNC(=N)N)C(=O)N[C@@H](CCCCN)C(=O)N[C@@H](CCCNC(=N)N)C(=O)NC(C(=O)N[C@@H](CC(C)C)C(=O)N[C@@H](CCCNC(=N)N)C(=O)N[C@@]1(C)CCC/C=C\\CCC[C@@](C)(C(=O)N[C@@H](CCCNC(=N)N)C(=O)N[C@@H](CCC(=O)O)C(=O)N[C@@H](CC(C)C)C(=O)N[C@H](C(=O)N[C@@H](CCC(=O)O)C(N)=O)C(C)C)NC(=O)[C@H](CCC(N)=O)NC(=O)[C@H](CC(C)C)NC(=O)[C@H](CC(C)C)NC1=O)[C@@H](C)O)C(C)C", "note": "(stereo not given in full)", "growth": "31.9% (inactive)"},
      {"smiles": "O=C(CCCCCCN1CC(=O)N2[C@H](c3cc(Br)cs3)c3[nH]c4ccccc4c3C[C@H]2C1=O)NO", "growth": "44.7% (inactive)"},
      {"smiles": "COc1cc(-c2csc(NC(=O)c3ccc(N4CCOCC4)c(C(F)(F)F)c3)n2)cc(OC)c1OC", "growth": "27.2% (inactive)"},
      {"smiles": "O=C1/C(=C/c2ccc(C(F)(F)F)cc2)COc2ccc(O)cc21", "growth": "100% (inactive)"},
      {"smiles": "CCCCNC(=O)Oc1ccc(/C(=C(\\C)c2ccc(OC)cc2)c2ccc(OCCN3CCCCC3)cc2)cc1", "growth": "64.4% (inactive)"},
      {"smiles": "CCOC(=O)c1cc(/C=C/c2ccc(Cl)cc2Cl)on1", "growth": "37.6% (inactive)"},
      {"smiles": "CC(=O)Nc1ccc2cc3ccc(NC(C)=O)cc3nc2c1", "growth": "56.5% (inactive)"},
      {"smiles": "Nc1c(C(=O)Nc2cccc(Br)c2)sc2nc3c(cc12)C(O)CCC3", "note": "(stereo not given)", "growth": "29.8% (inactive)"},
      {"smiles": "COC(=O)c1nc(-c2ccccc2)oc1S(=O)(=O)Cc1ccccc1", "growth": "59.3% (inactive)"},
      {"smiles": "CC1=C(C)C(=O)C(Nc2cccc(C(=O)OC(C)(C)C)c2)=CC1=O", "growth": "37.5% (inactive)"},
      {"smiles": "COc1ccc2oc(=O)cc(C3c4ccc([nH]4)C(c4cc(=O)oc5ccc(OC)cc45)c4ccc([nH]4)C(c4cc(=O)oc5ccc(OC)cc45)c4ccc([nH]4)C(c4cc(=O)oc5ccc(OC)cc45)c4ccc3[nH]4)c2c1", "note": "(stereo not given)", "growth": "-38.6% (active)"},
      {"smiles": "CCN(CC)CCCCCCCNc1cc(OC)cc2c(C)ccnc12", "growth": "40.5% (inactive)"},
      {"smiles": "CC(=O)OC[C@H]1OC(Sc2sc(C(=O)c3ccc(Cl)cc3)c(N)c2-c2nc3ccccc3s2)[C@H](OC(C)=O)[C@@H](OC(C)=O)[C@@H]1OC(C)=O", "note": "(stereo not given in full)", "growth": "112% (inactive)"},
      {"smiles": "S=c1[nH]ccn1-c1c(Cl)cccc1Cl", "growth": "110% (inactive)"},
      {"smiles": "O=C(Nc1cccc(-n2ccc3c(NC(=O)c4ccccc4)nccc32)c1)c1ccc(Cl)c(C(F)(F)F)c1", "growth": "-86.9% (active) and 85.1% (inactive)"},
      {"smiles": "COc1cc(-c2nn(-c3ccc(NC(=O)c4cc(Cl)cc(Cl)c4)cc3)cc2-c2ccncc2)ccc1Cl", "growth": "89.2% (inactive)"},
      {"smiles": "O=C(NCCNc1cc(-c2cn(-c3ccccc3)nc2-c2cccc(O)c2)ccn1)Nc1cc(C(F)(F)F)cc(C(F)(F)F)c1", "growth": "93.6% (inactive)"},
      {"smiles": "O=C(NO)c1ccc(-n2nc(-c3ccccc3)c3ccccc32)cc1", "growth": "52.9% (inactive)"},
      {"smiles": "C=C[C@@H]1C[C@H](O)Cc2ccccc2N1", "growth": "123% (inactive)"},
      {"smiles": "Cc1ncc(C#N)c(N)n1", "growth": "89.3% (inactive)"},
      {"smiles": "COc1ccc(CCn2cnn3c(=O)c4ccccc4nc3c2=O)cc1OC", "growth": "93.5% (inactive) and 94.3% (inactive)"},
      {"smiles": "CCOC(=O)C1=C(C)n2nc(CC#N)c(C#N)c2NC1c1ccc(CC)cc1", "note": "(stereo not given)", "growth": "114% (inactive)"},
      {"smiles": "CC(=O)c1cc(-c2ccccc2N)n(-c2ccc3c(c2)OCO3)c1C", "growth": "30.5% (inactive)"},
      {"smiles": "COc1ncnc2c1ncn2C/C(Br)=C(\\Br)CCl", "growth": "16.9% (inactive)"},
      {"smiles": "COc1ccc2sc3c(NCCO)nc4ccccc4c3c(=O)c2c1", "growth": "109% (inactive)"},
      {"smiles": "COc1cc2oc(-c3cccc(NC(=O)c4ccccc4)c3)cc(=O)c2c(OC)c1OC", "growth": "84.2% (inactive)"},
      {"smiles": "COc1cc2c(cc1OC)-c1ccc3cc4c(cc3c1N(CCN1CCCC1)C2)OCO4", "growth": "-5.22% (active)"},
      {"smiles": "NS(=O)(=O)c1ccc(-n2cc(CN3CCCCC3)nn2)cc1", "growth": "101% (inactive)"},
      {"smiles": "Cc1cnc(C(=O)Nc2nc3ccc(S(=O)(=O)Nc4ccc(C(C)(C)C)cc4)cc3[nH]2)cn1", "growth": "-11.4% (active)"},
      {"smiles": "C=CCN(CC=C)C(=O)[C@H](CC)[C@@H]1CC[C@@H](C)[C@@H]([C@H](C)[C@@H](O)[C@@H](C)C(=O)[C@H](CC)C2O[C@]3(C=C[C@@H](O)[C@]4(CC[C@@](C)([C@H]5CC[C@](O)(CC)[C@H](C)O5)O4)O3)[C@H](C)C[C@@H]2C)O1", "note": "(stereo not given in full)", "growth": "-19.1% (active)"}
    ]}
  ]
}
